Test results from article PMC7862700, “An all-to-all approach to the identification of sequence-specific readers for epigenetic DNA modifications on cytosine”.

Tests used:
Test in all cases: DAPPL (digital affinity profiling via proximity ligation, sequencing); 10 mM Tris-HCl pH 7.5, 50 mM NaCl, 1 mM DTT, 4% glycerol, room temperature, 30 min; GST-TFs on glutathione beads, 16-mer random dsDNA library, 0.1% formaldehyde crosslink after washing; high values mean tight binding
Conditions in all cases: protein: recombinant; tags: N-terminal GST; dsDNA, one strand shown
[1] = target: ELF4 (Homo sapiens, UniProt Q99607 1-663)
Outline: (§1)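 Binding signal is each hexamer's read frequency for a factor divided by its frequency in the tag-only sample. The factors were GST-fused human transcription factors from yeast, captured on glutathione beads, DNA-barcoded and pooled with that sample. Pools were incubated with 200 nmole of a random double-stranded 16-mer DNA library in Tris/NaCl/DTT/glycerol buffer at room temperature for 30 min, then washed, crosslinked with 0.1% formaldehyde, proximity-ligated with BsaI/T4 ligase (1 h, 37 °C), PCR-amplified and sequenced on an Illumina NextSeq500.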

[2] = target: T1, ELK4 (Homo sapiens, UniProt P28324-2 1-405)
T1 sequence: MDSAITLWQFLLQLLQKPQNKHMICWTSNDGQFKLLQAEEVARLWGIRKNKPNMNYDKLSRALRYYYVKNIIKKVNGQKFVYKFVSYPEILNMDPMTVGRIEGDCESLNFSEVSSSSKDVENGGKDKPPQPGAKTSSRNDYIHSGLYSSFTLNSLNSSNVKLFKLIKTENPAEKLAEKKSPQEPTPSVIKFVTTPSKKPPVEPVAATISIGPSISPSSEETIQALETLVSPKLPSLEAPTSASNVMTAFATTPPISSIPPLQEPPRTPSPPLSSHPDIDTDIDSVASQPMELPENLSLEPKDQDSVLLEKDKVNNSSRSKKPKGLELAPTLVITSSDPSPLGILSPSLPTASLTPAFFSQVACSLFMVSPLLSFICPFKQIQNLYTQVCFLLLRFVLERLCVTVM
Outline: as §1

[3] = target: T2, ETV2 (Homo sapiens, UniProt O00321 1-342)
T2 sequence: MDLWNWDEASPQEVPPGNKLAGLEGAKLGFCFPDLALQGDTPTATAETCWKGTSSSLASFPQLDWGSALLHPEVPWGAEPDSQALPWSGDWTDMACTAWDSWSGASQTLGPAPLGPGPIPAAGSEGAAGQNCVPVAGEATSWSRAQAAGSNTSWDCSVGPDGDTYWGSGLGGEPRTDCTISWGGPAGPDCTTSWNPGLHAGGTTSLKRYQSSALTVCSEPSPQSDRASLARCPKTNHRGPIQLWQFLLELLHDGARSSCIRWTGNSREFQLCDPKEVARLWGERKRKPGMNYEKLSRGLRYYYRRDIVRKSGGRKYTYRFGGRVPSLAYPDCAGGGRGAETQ
Outline: as §1

[4] = target: T3, ELF3 (Homo sapiens, UniProt P78545 1-371)
T3 sequence: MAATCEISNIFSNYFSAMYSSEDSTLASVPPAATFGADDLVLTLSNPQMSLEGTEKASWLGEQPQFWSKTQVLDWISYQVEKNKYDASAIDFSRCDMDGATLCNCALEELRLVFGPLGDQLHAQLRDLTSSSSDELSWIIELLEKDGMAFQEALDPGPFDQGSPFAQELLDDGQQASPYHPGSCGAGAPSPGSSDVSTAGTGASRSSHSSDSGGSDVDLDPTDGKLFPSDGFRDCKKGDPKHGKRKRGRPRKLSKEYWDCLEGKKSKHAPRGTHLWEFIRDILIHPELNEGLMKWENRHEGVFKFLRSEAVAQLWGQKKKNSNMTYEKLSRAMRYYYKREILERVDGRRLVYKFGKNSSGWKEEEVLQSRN
Outline: as §1

[5] = target: CRX (Homo sapiens, UniProt O43186 1-299)
Outline: as §1

[6] = target: ETV1 (Homo sapiens, UniProt P50549 1-477)
Outline: as §1

[7] = target: T4, ERF (Homo sapiens, UniProt P50548 1-548)
T4 sequence: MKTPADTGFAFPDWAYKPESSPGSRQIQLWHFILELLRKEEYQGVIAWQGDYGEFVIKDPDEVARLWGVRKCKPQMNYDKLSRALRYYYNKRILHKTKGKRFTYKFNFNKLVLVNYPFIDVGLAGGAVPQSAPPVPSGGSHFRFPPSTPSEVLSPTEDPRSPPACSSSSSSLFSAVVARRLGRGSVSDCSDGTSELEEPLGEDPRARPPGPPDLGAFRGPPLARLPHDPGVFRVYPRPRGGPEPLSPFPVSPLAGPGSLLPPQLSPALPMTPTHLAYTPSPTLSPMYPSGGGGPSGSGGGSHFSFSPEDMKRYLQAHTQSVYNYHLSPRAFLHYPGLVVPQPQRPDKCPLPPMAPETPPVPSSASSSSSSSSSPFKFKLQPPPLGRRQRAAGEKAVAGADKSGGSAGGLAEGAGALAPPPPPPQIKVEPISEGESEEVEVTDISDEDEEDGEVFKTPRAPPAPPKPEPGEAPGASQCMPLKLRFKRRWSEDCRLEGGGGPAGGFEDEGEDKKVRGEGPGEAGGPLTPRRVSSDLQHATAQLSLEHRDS
Outline: as §1

[8] = target: T5, ETV3L (Homo sapiens, UniProt Q6ZN32 1-361)
T5 sequence: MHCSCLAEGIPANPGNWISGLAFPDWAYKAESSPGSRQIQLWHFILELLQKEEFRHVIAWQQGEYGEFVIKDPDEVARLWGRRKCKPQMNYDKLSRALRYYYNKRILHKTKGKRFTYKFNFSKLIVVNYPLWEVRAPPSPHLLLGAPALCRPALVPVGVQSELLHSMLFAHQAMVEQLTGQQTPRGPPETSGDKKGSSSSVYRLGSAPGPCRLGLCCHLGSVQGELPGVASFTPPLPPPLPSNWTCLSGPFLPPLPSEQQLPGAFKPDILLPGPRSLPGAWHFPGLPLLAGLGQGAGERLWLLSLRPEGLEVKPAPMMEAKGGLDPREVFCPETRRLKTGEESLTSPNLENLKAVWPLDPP
Outline: as §1

[9] = target: T6, ELF5 (Homo sapiens, UniProt Q9UKW6-2 1-255)
T6 sequence: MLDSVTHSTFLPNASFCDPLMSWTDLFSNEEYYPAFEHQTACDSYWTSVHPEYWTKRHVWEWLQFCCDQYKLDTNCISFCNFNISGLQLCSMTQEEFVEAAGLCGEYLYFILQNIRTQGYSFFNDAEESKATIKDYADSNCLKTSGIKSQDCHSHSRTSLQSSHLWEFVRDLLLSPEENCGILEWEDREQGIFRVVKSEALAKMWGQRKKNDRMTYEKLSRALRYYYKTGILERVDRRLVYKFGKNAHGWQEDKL
Outline: as §1

[10] = target: T7, ETV3 (Homo sapiens, UniProt P41162-2 1-143)
T7 sequence: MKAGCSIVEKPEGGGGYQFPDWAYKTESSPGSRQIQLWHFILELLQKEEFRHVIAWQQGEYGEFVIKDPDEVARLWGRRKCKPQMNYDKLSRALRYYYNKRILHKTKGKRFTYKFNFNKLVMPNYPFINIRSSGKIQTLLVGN
Outline: as §1

[11] = target: ETV6 (Homo sapiens, UniProt P41212 1-452)
Outline: as §1

Chain of CRX (O43186 whole entry): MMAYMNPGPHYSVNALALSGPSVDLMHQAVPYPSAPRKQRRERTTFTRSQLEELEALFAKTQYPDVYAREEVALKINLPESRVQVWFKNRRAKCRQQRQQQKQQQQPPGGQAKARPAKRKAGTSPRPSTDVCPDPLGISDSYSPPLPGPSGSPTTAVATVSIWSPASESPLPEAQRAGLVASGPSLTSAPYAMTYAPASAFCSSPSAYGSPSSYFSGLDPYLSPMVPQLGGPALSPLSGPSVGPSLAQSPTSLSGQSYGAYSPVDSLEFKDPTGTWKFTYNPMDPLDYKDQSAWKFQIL
Chain of ETV1 (P50549 whole entry): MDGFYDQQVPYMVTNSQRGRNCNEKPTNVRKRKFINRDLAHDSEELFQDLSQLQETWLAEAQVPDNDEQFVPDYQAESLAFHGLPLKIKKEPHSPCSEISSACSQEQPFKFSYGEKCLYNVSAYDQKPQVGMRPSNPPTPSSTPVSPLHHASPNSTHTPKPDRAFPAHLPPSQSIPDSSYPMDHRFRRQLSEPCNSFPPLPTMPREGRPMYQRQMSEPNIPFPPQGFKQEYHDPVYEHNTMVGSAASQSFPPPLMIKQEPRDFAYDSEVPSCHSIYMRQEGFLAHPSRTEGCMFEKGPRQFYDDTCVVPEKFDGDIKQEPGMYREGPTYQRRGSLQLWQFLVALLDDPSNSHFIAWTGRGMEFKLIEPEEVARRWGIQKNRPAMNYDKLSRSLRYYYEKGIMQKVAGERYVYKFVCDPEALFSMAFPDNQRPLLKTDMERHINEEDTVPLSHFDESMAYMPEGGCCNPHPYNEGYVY
Chain of ELF4 (Q99607 whole entry, the tested form may be a part): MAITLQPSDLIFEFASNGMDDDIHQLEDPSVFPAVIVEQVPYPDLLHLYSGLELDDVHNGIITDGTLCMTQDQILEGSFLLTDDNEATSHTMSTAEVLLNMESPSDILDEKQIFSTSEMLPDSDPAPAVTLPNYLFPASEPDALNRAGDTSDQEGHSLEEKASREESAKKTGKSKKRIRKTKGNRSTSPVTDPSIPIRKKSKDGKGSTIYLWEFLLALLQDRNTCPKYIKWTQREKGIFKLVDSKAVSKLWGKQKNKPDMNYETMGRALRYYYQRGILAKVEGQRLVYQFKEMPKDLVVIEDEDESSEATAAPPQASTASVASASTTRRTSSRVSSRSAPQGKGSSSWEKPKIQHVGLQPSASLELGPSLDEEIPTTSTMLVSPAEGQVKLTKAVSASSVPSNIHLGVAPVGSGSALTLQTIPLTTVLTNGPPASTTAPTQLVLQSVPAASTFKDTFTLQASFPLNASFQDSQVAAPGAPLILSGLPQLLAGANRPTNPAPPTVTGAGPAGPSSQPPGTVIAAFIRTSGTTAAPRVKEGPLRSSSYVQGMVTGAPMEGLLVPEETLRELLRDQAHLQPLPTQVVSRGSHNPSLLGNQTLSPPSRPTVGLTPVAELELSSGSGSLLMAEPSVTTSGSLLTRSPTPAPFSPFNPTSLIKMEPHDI
Chain of ETV6 (P41212 whole entry): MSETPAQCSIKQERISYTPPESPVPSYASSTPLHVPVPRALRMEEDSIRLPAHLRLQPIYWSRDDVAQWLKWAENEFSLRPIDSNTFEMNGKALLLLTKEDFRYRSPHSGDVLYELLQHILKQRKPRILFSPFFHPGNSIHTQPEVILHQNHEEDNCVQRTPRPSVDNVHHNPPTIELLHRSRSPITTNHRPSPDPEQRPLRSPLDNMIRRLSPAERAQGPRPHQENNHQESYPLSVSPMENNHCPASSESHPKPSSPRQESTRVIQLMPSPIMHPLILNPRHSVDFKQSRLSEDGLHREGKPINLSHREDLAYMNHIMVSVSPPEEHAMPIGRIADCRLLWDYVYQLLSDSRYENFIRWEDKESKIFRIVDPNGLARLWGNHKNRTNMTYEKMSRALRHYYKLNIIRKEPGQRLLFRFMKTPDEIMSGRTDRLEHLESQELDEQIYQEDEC

ATGGGG
binding signal [1]: 1.02 fold enrichment (6-mer frequency, TF over GST control) | binding signal [2]: 1.03 fold enrichment (6-mer frequency, TF over GST control) | binding signal [3]: 1.16 fold enrichment (6-mer frequency, TF over GST control) | binding signal [4]: 1.06 fold enrichment (6-mer frequency, TF over GST control) | binding signal [5]: 1.03 fold enrichment (6-mer frequency, TF over GST control) | binding signal [6]: 1.15 fold enrichment (6-mer frequency, TF over GST control) | binding signal [7]: 1.08 fold enrichment (6-mer frequency, TF over GST control) | binding signal [8]: 1.16 fold enrichment (6-mer frequency, TF over GST control) | binding signal [9]: 1.1 fold enrichment (6-mer frequency, TF over GST control) | binding signal [10]: 1.13 fold enrichment (6-mer frequency, TF over GST control) | binding signal [11]: 1.18 fold enrichment (6-mer frequency, TF over GST control)
